Assay outcomes (PubChem BioAssay)
Sampled rows, rich in hits. Any-hit rate of the full collection: about 10%.
ELG1 DNA repair: qHTS screen for small molecules that inhibit ELG1-dependent DNA repair in human embryonic kidney (HEK293T) cells expressing luciferase-tagged ELG1. HEK293T ELG1-luciferase reporter, luminescence, 16 h; DNA damage induced by 5-fluorouridine. Potency, µM (doses to about 46.1 µM), for inactives: at the top dose activity change, negative = inhibition, usual class: inhibitors. actives 2.3% (n = 330,000). AID 504467, 2011; note: % is set by controls: 0 for no effect and ±100 for the full control effect; nearly all actives have a fitted effect of over 55% in size
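Cells (2,000 per well) received 5-fluorouridine plus test compound or DMSO and were incubated 16 hr at 37 °C, 5% CO2. Luciferase activity was read by luminescence 30 min after ONE-Glo addition; signal suppression marked inhibition of damage-induced ELG1 function.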
VP16 counter: VP16 counterscreen qHTS for inhibitors of ROR gamma transcriptional activity; Drosophila S2 Gal4-VP16 UAS-luciferase, luminescence, 20 h; actives 3.5% (n = 310,000); Potency, µM (titrated, usually from 53.6 µM), without a hit: top-dose activity, negative = inhibition, hits mostly inhibitors;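 note: Gal4-VP16 expression switched on by copper sulfate through the metallothionein promoter; % is set by controls: 0 for no effect and ±100 for the full control effect; nearly all actives have a fitted effect of over 50% in size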
SW480 rerep: A quantitative high throughput screen for small molecules that induce DNA re-replication in SW480 colon adenocarcinoma cells; SW480 DNA re-replication, Hoechst DNA content imaging, 48 h; Potency, µM (series often up to 46.1 µM), for the others: at the top dose re-replication activation, usual class: activators; actives 1.8% (n = 340,000); note: % of control where 0% means no effect; nearly all actives have a fitted effect of over 55% in size
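Image-based DNA-content assay: after two days of treatment, nuclei were labelled with the DNA dye Hoechst and imaged, and hits were compounds raising the count of nuclei showing high fluorescence intensity.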
RORgamma inh: qHTS for inhibitors of ROR gamma transcriptional activity; Nuclear receptor ROR-gamma (Mus musculus), P51450; Drosophila S2 Gal4-RORgamma UAS-luciferase reporter, 20 h; Potency, µM (top dose mostly 53.6 µM), without a hit: top-dose activity change, negative = inhibition, most hits filed as inhibitors; actives 5.4% (n = 310,000); note: % is set by controls: 0 for no effect and ±100 for the full control effect; nearly all actives have a fitted effect of over 60% in size
Target sequence (P51450 whole entry, looked up, the tested form may be a part): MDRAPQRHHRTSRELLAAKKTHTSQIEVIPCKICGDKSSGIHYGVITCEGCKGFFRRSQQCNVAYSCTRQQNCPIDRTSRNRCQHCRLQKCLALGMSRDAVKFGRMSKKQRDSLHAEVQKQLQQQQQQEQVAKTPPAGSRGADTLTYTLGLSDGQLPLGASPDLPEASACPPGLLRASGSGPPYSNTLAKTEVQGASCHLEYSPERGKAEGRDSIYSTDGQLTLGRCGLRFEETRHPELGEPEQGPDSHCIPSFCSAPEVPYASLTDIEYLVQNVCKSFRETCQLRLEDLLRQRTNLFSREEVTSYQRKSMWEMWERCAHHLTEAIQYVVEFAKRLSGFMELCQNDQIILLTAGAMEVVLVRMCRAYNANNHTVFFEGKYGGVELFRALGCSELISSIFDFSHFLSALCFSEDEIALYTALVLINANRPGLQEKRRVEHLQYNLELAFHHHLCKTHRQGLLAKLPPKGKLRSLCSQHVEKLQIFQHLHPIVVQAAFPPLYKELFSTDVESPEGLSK
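Using a luciferase readout, inhibitors were identified by reduced reporter activity in Drosophila cells coexpressing a copper-inducible Gal4–ROR gamma fusion and UAS-driven Photinus luciferase, incubated 20 hr after 700 uM copper sulfate.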
MCF10A rereplic: A quantitative high throughput screen for small molecules that induce DNA re-replication in MCF 10a normal breast cells; MCF 10A DNA re-replication, Hoechst nuclear intensity, 48 h; Potency, µM (titrated, usually from 46.1 µM), inactives show top-dose activity, positive = re-replication, usual class: activators; actives 2.9% (n = 350,000); AID 624296, 2012; note: % of control where 0% means no effect; nearly all actives have a fitted effect of over 50% in size
Starred values were filed as active, the others as inactive; ? = inconclusive; . = not tested or not shown; ! = repeats disagree. Calls come from the whole dose curve; as a rule, active = well fitted curve in the direction sought with a large enough effect; inconclusive = small, poorly fitted or top-dose-only effect, or another doubt; inactive = no such curve, though single readings can be large; an effect the other way counts as inactive or inconclusive. Potency is the fitted concentration of half-maximal effect.

SMILES	ELG1 DNA repair	VP16 counter	SW480 rerep	RORgamma inh	MCF10A rereplic
CCC1CCCCN1CCCNC(=O)CN1C(=O)COc2ccc(S(=O)(=O)N3CCC(C)CC3)cc21 (centres undefined)	-10%	3%	-9%	-10%	-3%
CCOC(=O)Cn1cnc2c(cnn2-c2ccccc2)c1=O	?	-5%	0%	20%	1%
Cc1onc(-c2ccccc2)c1-c1nnc(CN2CCN(S(=O)(=O)c3ccccc3)CC2)o1	?	.	-5%	.	6%
Cc1ccc(-c2cc(C(F)F)n3ncc(C(=O)N4CCCc5ccccc54)c3n2)cc1	-28%	-4%	-3%	-6%	18%
FC(F)(F)c1cnc(NNC(=S)Nc2ccc(Cl)cc2)c(Cl)c1	?	7.9µM*	?	5.6µM*	15µM*
Cc1cccc(NC(=O)C2CCCC2)c1	38%	-5%	-3%	39%	2%
CNC(=O)[C@H]1O[C@@H](n2cnc3c(NCc4cccc(I)c4)ncnc32)[C@H](O)[C@@H]1O	?	.	-61%	.	7%
Cc1ccc(Cl)cc1N1CCN(C(=O)CCCn2c(=O)c3cccn3c3cccnc32)CC1	?	-18%	?	41%	16µM*
C/C(=C\C(=O)Nc1cscc1C)C(=O)O	-8%	-2%	-26%	6%	-1%
CC(Oc1cccc(Cl)c1)C(=O)Nc1nc(-c2ccccn2)cs1 (centres undefined)	?	.	6.5µM*	.	-11%
O=C(CNc1cccc(Cl)c1)NNC(=S)NCc1ccccc1	-8%	-13%	-1%	14µM*	1%
Cc1cccc(NC(=O)CNC(=O)CN2CCN(C)CC2)c1C	15%	.	-7%	.	-9%
Cc1cccc(-n2c(=S)[nH]c3sc4c(c3c2=O)CCc2ccccc2-4)c1	?	1.4µM*	2%	0.35µM*	-21%
O=C(Nc1cc(Cl)ccc1Cl)c1ccco1	?	4%	-1%	32%	0%
c1ccc(CN2CCN(c3nc(-c4ccccn4)nc4ccccc34)CC2)cc1	8.2µM*	2.8µM*	-16%	1.4µM*	-1%
CCn1c(COc2cccc(C)c2)nnc1SCC(=O)CC(=O)Nc1ccccc1OC	3%	?	10%	10µM*	7%
CC(NC(=O)COC(=O)/C(=C/c1cccs1)c1cccs1)c1ccccc1 (centres undefined)	?	4%	7%	12%	16%
O=C(c1ccccc1)c1ccc(N2CCOCC2)c(NC(=O)c2ccco2)c1	16µM*	-4%	0%	?	?
Cn1c(SCC(=O)N/N=C/c2ccc([N+](=O)[O-])s2)nnc1-c1ccccc1	?	20µM*	?	11µM*	18µM*
Cc1ccc(-c2nnc(Nc3ccc4c(c3)OCO4)c3ccccc23)cc1S(N)(=O)=O	16µM*	-20%	2%	?	-3%
COC(=O)[C@@]12CCCCN1[C@H](c1ccc(-c3ccc(OC)cc3)cc1)[C@@H]1C(=O)N(C)C(=O)[C@@H]12	?	.	11%	.	-5%
O=C(CC1SC(=O)N(c2ccccc2)C1=O)Nc1ccc(Br)cc1 (centres undefined)	0%	7%	-9%	-26%	2%
CCc1nnc(NC(=O)c2ccc(S(=O)(=O)N(CC)Cc3ccccc3)cc2)o1	-14%	0.11µM*	23%	0.1µM*	?
CN(C(=S)NC(=O)/C=C/c1ccc(F)cc1)C1CCCCC1	-2%	2.5µM*	-5%	1.3µM*	-33%
C=CC[C@@H](CC(=O)N(CCO)Cc1ccccc1)C(=O)N[C@H](C)COC(=O)[C@@H](CC=C)Cc1ccc(F)cc1	?	.	0%	.	?
SMILES	ELG1 DNA repair	VP16 counter	SW480 rerep	RORgamma inh	MCF10A rereplic
Cc1onc(-c2ccccc2Cl)c1C(=O)NC(=S)Nc1ccc(C(C)(C)C)cc1	1%	13µM*	-2%	7.9µM*	4%
COC(=O)C1=C(C)N(Cc2ccc(OC)cc2)C(=O)/C1=C\c1ccco1	18µM*	7%	0%	?	13%
COc1ccc(OC)c(S(=O)(=O)N2CCC3(CC2)OCCN3S(=O)(=O)c2ccccc2)c1	-20%	.	?	.	13%
O=C(Nc1ccc(Br)cn1)c1ccc(Cl)s1	?	?	?	18%	?
COc1cc(NC(=O)CSc2nnc3n2C(C)(C)Cc2ccccc2-3)cc(OC)c1	22µM*	0%	6%	3%	14%
CCNc1nc(NCC)nc(N/N=C/c2ccc(Br)cc2)n1	-15%	-16%	-8%	18µM*	13%
CC(=O)c1cccc(NC(=O)Nc2ccc3c(c2)N(C)C(=O)CS3)c1	13µM*	6%	-4%	-24%	-4%
c1ccc(-n2ncc3cccnc32)cc1	7%	0%	?	30%	1%
CC(C)(C)NC[C@@H](O)COc1nsnc1N1CCOCC1	.	1%	.	-13%	.
CCC1(c2ccc(Cl)cc2)NC(=O)N(CC(=O)NC2CCCC(C)C2C)C1=O (centres undefined)	6%	.	4.1µM*	.	67%
COc1nc(/C=C/N(C)C)c([N+](=O)[O-])c(OC)n1	19%	3%	-1%	6%	6.5µM*
O=C(CNc1ccc(Cl)cc1)NNC(=S)NCc1ccccc1	-2%	?	0%	10µM*	13%
Fc1ccc(NC(=S)NNc2ncc(C(F)(F)F)cc2Cl)c(F)c1	?	?	?	5µM*	7%
CCC1CCCCN1S(=O)(=O)c1ccc(NC(=O)c2cccs2)cc1 (centres undefined)	21µM*	-16%	6%	?	?
Cc1c(CCO)c(=O)n(C)n1C(=O)c1ccc(F)cc1	10%	-11%	-3%	-16%	-2%
NS(=O)(=O)c1ccc(NC(=O)c2ccc(S(=O)(=O)N3CCOCC3)o2)cc1	12%	-11%	-8%	-1%	-3%
CCC(=O)N(CCc1ccc(S(N)(=O)=O)cc1)C1CC(=O)N(c2ccc(OC)cc2)C1=O (centres undefined)	-19%	-3%	-1%	-9%	-7%
Cc1cc(C(=O)CSc2nnc(-c3ccc(F)cc3)o2)c(C)n1CC1COc2ccccc2O1 (centres undefined)	-16%	-11%	8%	-29%	16µM*
Cc1ccc2c(c1)c1c(n2CC(O)CN2CCCCC2C)CCCC1 (centres undefined)	-13%	2%	18µM*	-7%	?
O=C(Nc1cccc(C(=O)N2CCCCC2)c1)C1CCCCC1	.	.	0%	.	3%
CCCCc1ccc(S(=O)(=O)NNC(=S)NCc2ccco2)cc1	-17%	?	1%	8.9µM*	11%
O=C(Nc1ccccc1N1CCCC1)c1cccc(F)c1	3%	.	1%	.	-19%
